The target in this assay is furin, P09958. In words: furin cleavage Z-score vs untreated control; higher = more cleavage, active = 3.5 or more, inactive = 1 or less, 8 variable residues between constant flanks. The procedure: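 Multiplexed peptide-cDNA fusion cleavage assay. 8-mer variable peptides flanked by constant Cys-Ala (N-term) and Ala-Gly-Asn-Ala-Ser-Ala-Ser-Ala (C-term) and conjugated to a cDNA oligonucleotide were bead-immobilised via the N-terminus. They were treated with purified furin at a 1:10 enzyme:substrate ratio in 50 mM HEPES pH 7.5, 1 mM CaCl2, 100 mM NaCl for 7.5, 15 or 30 min. Released cDNA was counted by next-generation sequencing, and log counts versus no-furin controls were lowess-adjusted and converted to robust Z-scores.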
Sequence of furin, P09958 (P09958 whole entry, the tested form may be a part): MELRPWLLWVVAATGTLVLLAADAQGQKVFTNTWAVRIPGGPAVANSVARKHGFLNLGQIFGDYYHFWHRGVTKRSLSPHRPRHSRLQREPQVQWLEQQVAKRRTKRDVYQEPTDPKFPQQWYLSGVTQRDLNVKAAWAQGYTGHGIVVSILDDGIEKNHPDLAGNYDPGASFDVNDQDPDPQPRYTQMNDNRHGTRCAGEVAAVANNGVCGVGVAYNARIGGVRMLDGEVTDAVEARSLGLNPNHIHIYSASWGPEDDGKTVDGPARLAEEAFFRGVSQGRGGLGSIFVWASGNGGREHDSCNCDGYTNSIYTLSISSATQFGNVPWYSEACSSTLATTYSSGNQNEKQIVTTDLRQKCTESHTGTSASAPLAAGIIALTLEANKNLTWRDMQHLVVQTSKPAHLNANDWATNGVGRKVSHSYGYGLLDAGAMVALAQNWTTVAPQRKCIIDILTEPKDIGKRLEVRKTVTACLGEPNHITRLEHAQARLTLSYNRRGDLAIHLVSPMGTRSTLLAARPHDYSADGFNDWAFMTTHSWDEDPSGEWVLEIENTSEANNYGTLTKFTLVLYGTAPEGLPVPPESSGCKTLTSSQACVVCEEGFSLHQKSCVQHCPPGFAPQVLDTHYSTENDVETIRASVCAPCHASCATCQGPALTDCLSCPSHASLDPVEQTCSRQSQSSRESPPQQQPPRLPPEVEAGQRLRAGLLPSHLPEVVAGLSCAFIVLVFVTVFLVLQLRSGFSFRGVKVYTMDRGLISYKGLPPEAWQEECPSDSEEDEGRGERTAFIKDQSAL

The list shows a part of the results. How many sequences the whole screen found active is unknown.

B1: HC152 (peptide)
chain: CAEVVTDTWVAGNASASA
For the sequence B1, the “furin cleavage Z-score” value is -0.985 (inactive) (7.5 min), 0.416 (inactive) (15 min) and -1.25 (inactive) (30 min).

B2: HC69 (peptide)
chain: CATTPCHGSWAGNASASA
With B2, the “furin cleavage Z-score” value is 1.47 (7.5 min), 0.142 (inactive) (15 min) and 1.5 (30 min).

B3: FS-660 (peptide)
chain: CAGTWRPRRSAGNASASA
On to B3, for which the “furin cleavage Z-score” value is 10.9 (active) (7.5 min), 11.6 (active) (15 min) and 7.85 (active) (30 min).

B4: FS-952 (peptide)
chain: CARLVRPRRSAGNASASA
Take B4: the “furin cleavage Z-score” value is, setting by setting: (7.5 min) 13.4 (active); (15 min) 14.2 (active); (30 min) 10.3 (active).

B5: HC2403 (peptide)
chain: CAEVPCHRPAAGNASASA
As for B5, the “furin cleavage Z-score” value (7.5 min) is -1.55 (inactive), the “furin cleavage Z-score” value (15 min) is 0.357 (inactive) and the “furin cleavage Z-score” value (30 min) was -0.33 (inactive).

B6: HC2348 (peptide)
chain: CAEVWCHRPSAGNASASA
Consider B6, for which the “furin cleavage Z-score” value (7.5 min) was 0.218 (inactive), the “furin cleavage Z-score” value (15 min) was 0.0316 (inactive) and the “furin cleavage Z-score” value (30 min) was 0.64 (inactive).

B7: HC966 (peptide)
chain: CALIRLKPTLAGNASASA
Take B7: the “furin cleavage Z-score” value by setting is: (7.5 min) -1.19 (inactive); (15 min) -1.25 (inactive); (30 min) 0.404 (inactive).

B8: HC1467 (peptide)
chain: CAFQYSPGQRAGNASASA
With B8, the “furin cleavage Z-score” value runs as follows: (7.5 min) -0.221 (inactive); (15 min) -0.464 (inactive); (30 min) -2.47 (inactive).

B9: FS-1440 (peptide)
chain: CAYRYRRRRSAGNASASA
In the case of B9, the “furin cleavage Z-score” value reads like this: (7.5 min) 4.89 (active); (15 min) 5.22 (active); (30 min) 3.7 (active).

B10: FS-1655 (peptide)
chain: CARYQRRSRSAGNASASA
Consider B10, for which the “furin cleavage Z-score” value runs as follows: (7.5 min) 7.45 (active); (15 min) 7.54 (active); (30 min) 8.29 (active).

B11: HC1480 (peptide)
chain: CAYDTRCFDSAGNASASA
As for B11, the “furin cleavage Z-score” value was -1.56 (inactive) (7.5 min), 0.436 (inactive) (15 min) and 0.927 (inactive) (30 min).

B12: FS-393 (peptide)
chain: CAYRKRQCRSAGNASASA
Take B12: the “furin cleavage Z-score” value runs as follows: (7.5 min) 5.64 (active); (15 min) 5.62 (active); (30 min) 3.16.

B13: FS-111 (peptide)
chain: CAYRRRPPRSAGNASASA
Regarding B13, the “furin cleavage Z-score” value reads like this: (7.5 min) 1.85; (15 min) 1.04; (30 min) 0.965 (inactive).

B14: FS-1296 (peptide)
chain: CAYRRRRSRSAGNASASA
Turning to B14, the “furin cleavage Z-score” value (7.5 min) was 7.22 (active), the “furin cleavage Z-score” value (15 min) is 8.22 (active) and the “furin cleavage Z-score” value (30 min) is 6.95 (active).

B15: HC45 (peptide)
chain: CATTPISGSWAGNASASA
Take B15: the “furin cleavage Z-score” value reads like this: (7.5 min) -0.899 (inactive); (15 min) -0.739 (inactive); (30 min) -0.823 (inactive).

B16: HC2485 (peptide)
chain: CASLPCSAHLAGNASASA
For the sequence B16, the “furin cleavage Z-score” value was -0.663 (inactive) (7.5 min), 0.376 (inactive) (15 min) and 0.512 (inactive) (30 min).

B17: HC1693 (peptide)
chain: CAMRECSQHLAGNASASA
With B17, the “furin cleavage Z-score” value (7.5 min) was -1.86 (inactive), the “furin cleavage Z-score” value (15 min) came to 1.41 and the “furin cleavage Z-score” value (30 min) was 0.442 (inactive).

B18: HC2277 (peptide)
chain: CASLEVVTSTAGNASASA
As to B18, the “furin cleavage Z-score” value is, setting by setting: (7.5 min) -0.584 (inactive); (15 min) -0.0293 (inactive); (30 min) 0.688 (inactive).

B19: FS-1875 (peptide)
chain: CAYIPRILGPAGNASASA
Take B19: the “furin cleavage Z-score” value is, setting by setting: (7.5 min) -0.849 (inactive); (15 min) -0.994 (inactive); (30 min) -2.27 (inactive).

B20: HC2237 (peptide)
chain: CAEVVTSTSVAGNASASA
As for B20, the “furin cleavage Z-score” value is 0.559 (inactive) (7.5 min), -1.07 (inactive) (15 min) and -1.09 (inactive) (30 min).

B21: HC185 (peptide)
chain: CATRKTSERSAGNASASA
Turning to B21, the “furin cleavage Z-score” value (7.5 min) was 0.0798 (inactive), the “furin cleavage Z-score” value (15 min) worked out at 1.75 and the “furin cleavage Z-score” value (30 min) is 1.32.

B22: FS-1611 (peptide)
chain: CARYIRSERSAGNASASA
Regarding B22, the “furin cleavage Z-score” value runs as follows: (7.5 min) 6.49 (active); (15 min) 8.32 (active); (30 min) 8.42 (active).

B23: HC1865 (peptide)
chain: CATTLCSGSWAGNASASA
As to B23, the “furin cleavage Z-score” value is, setting by setting: (7.5 min) -0.162 (inactive); (15 min) -0.533 (inactive); (30 min) 0.486 (inactive).

B24: HC66 (peptide)
chain: CATTPCFGSWAGNASASA
With B24, the “furin cleavage Z-score” value (7.5 min) was 0.204 (inactive), the “furin cleavage Z-score” value (15 min) is 0.119 (inactive) and the “furin cleavage Z-score” value (30 min) was -0.471 (inactive).

B25: FS-2974 (peptide)
chain: CARKRRRQHGAGNASASA
Take B25: the “furin cleavage Z-score” value is -0.939 (inactive) (7.5 min), -0.0293 (inactive) (15 min) and 0.389 (inactive) (30 min).

B26: FS-2973 (peptide)
chain: CARKRRKGKAAGNASASA
As for B26, the “furin cleavage Z-score” value was -1.27 (inactive) (7.5 min), 1.85 (15 min) and 0.732 (inactive) (30 min).

B27: FS-2698 (peptide)
chain: CARKRRAPLAAGNASASA
Regarding B27, the “furin cleavage Z-score” value reads like this: (7.5 min) 6.06 (active); (15 min) 7.82 (active); (30 min) 7.26 (active).

B28: FS-2493 (peptide)
chain: CARKRRAPHGAGNASASA
Regarding B28, the “furin cleavage Z-score” value by setting is: (7.5 min) 4.63 (active); (15 min) 5.64 (active); (30 min) 5.6 (active).

B29: FS-2738 (peptide)
chain: CARPFRQVLAAGNASASA
On to B29, for which the “furin cleavage Z-score” value is, setting by setting: (7.5 min) -0.792 (inactive); (15 min) 0.095 (inactive); (30 min) -0.451 (inactive).

Values taken from the supplement of paper PMC3545927.
